The values that follow come from PubChem BioAssay (Tox21).

A short description of test [1]: qHTS assay to identify small molecule antagonists of the thyroid receptor (TR) signaling pathway - cell viability counter screen (AID 743064). Also: nearly all actives have a fitted effect of over 50% in size. In outline:
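GH3.TRE-Luc rat pituitary cells carrying a TRE-luciferase reporter were treated with compound plus 1 nM T3 (final) for 23.5 h at 37 °C. Viability was then read in the same wells by CellTiter-Fluor fluorescence after a further 30 min.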
(In general: In qHTS, concentration-response curves come from the screen itself.)

Test [2] in a line: qHTS assay to identify small molecule antagonists of the thyroid receptor (TR) signaling pathway (AID 743065). Also: series mostly up to about 70 µM; nearly all actives have a fitted effect of over 55% in size. In outline:
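GH3.TRE-Luc rat pituitary cells (two TREs driving luciferase) were dosed with compound, then stimulated with 1 nM T3 (final) for 23.5 h at 37 C. ONE-Glo luminescence was the read-out, with CellTiter-Fluor fluorescence as the cytotoxicity counter-screen.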

For test [3], the system named is thyroid hormone receptor (rat, GH3 cells). In words: qHTS assay to identify small molecule agonists of the thyroid receptor (TR) signaling pathway (AID 743066; calls by dose curve).
The target in test [4] is Estrogen receptor (Homo sapiens) (UniProt P03372). The test is described as follows: qHTS assay to identify small molecule antagonists of the estrogen receptor alpha (ER-alpha) signaling pathway (AID 743069; active = well fitted curve in the direction sought with a large enough effect in the signal ratio in the repeat runs, not every such curve was filed as active; the % refers to the signal ratio). In outline:
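Reporter cells (ER-alpha-bla, HEK293 background) are conditioned overnight in stripped-serum medium (2% charcoal-stripped FBS). Compound and 17beta-estradiol exposure runs 18 hr at 37C, 5% CO2.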

Test [5] in a line: qHTS assay to identify small molecule antagonists of the estrogen receptor alpha (ER-alpha) signaling pathway - cell viability counter screen (AID 743074; calls by dose curve;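 also: HEK293 cells carrying ER-alpha-UAS-bla reporter stimulated with 17beta-estradiol; nearly all actives have a fitted effect of over 45% in size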).
For test [6], the target named is Estrogen receptor (Homo sapiens) (UniProt P03372). In words: qHTS assay to identify small molecule agonists of the estrogen receptor alpha (ER-alpha) signaling pathway (AID 743075; calls by dose curve;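 also: HEK293 GripTite cells with ER-alpha and UAS-driven beta-lactamase reporter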).
For test [7] the target is unchanged. The test is described as follows: qHTS assay to identify small molecule agonists of the estrogen receptor alpha (ER-alpha) signaling pathway using the BG1 cell line (AID 743079). Also: nearly all actives have a fitted effect of over 20% in size. Also: potency is read from the fitted curve at half-maximal effect.
Test [8] can be described thus: qHTS assay to identify small molecule antagonists of the estrogen receptor alpha (ER-alpha) signaling pathway using the BG1 cell line (AID 743080; calls by dose curve;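 also: BG1 cells stimulated with 17beta-estradiol alongside compound; series mostly up to about 70 µM; nearly all actives have a fitted effect of over 25% in size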). The gist of the method: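 Quantitative HTS on the Tox21 10K library: BG1 cells with endogenous ER-alpha and ERE-luciferase reporter, 17beta-estradiol stimulation, 21.5 h compound exposure, luminescence endpoint with parallel fluorescence cytotoxicity counter-read.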

Test [9] in a line: qHTS assay to identify small molecule antagonists of the estrogen receptor alpha (ER-alpha) signaling pathway using the BG1 cell line - cell viability counter screen (AID 743081).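 Also: compound given together with 17beta-estradiol as the ER stimulus; series mostly up to about 70 µM; nearly all actives have a fitted effect of over 45% in size.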
In test [10] the target is Aromatase (Homo sapiens) (UniProt P11511). The test is described as follows: qHTS assay to identify aromatase inhibitors (AID 743083). Also: series mostly up to about 70 µM; nearly all actives have a fitted effect of over 55% in size.
A short description of test [11]: qHTS assay to identify aromatase inhibitors - cell viability counter screen (AID 743084).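 Also: cells stimulated with testosterone during compound exposure; nearly all actives have a fitted effect of over 55% in size.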 Also: potency is read from the fitted curve at half-maximal effect.
The target in test [12] is Aryl hydrocarbon receptor (Homo sapiens) (UniProt P35869). The test is described as follows: qHTS assay to identify small molecule that activate the aryl hydrocarbon receptor (AhR) signaling pathway (AID 743085).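 Also: HG2L7.5c1 human HepG2 liver cells with stably integrated DRE-driven firefly reporter; series mostly up to about 70 µM; nearly all actives have a fitted effect of over 15% in size.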 In outline:
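HepG2 cells (HG2L7.5c1) stably carrying a firefly luciferase reporter driven by 20 dioxin responsive elements were exposed to compound for 24 h at 37C after a 5 h settling period; luminescence rise (ONE-Glo) indicated activation.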

A short description of test [13]: qHTS assay to identify small molecule that activate the aryl hydrocarbon receptor (AhR) signaling pathway - cell viability counter screen (AID 743086). Also: nearly all actives have a fitted effect of over 45% in size. Also: potency is read from the fitted curve at half-maximal effect. In outline:
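HepG2-AhR-luc (HG2L7.5c1) cells, 4000/well, treated 24 h at 37 C with compound; viability measured as CellTiter-Fluor fluorescence after 30 min in the same wells as the luciferase read.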

Test [14] addresses Peroxisome proliferator-activated receptor gamma (Homo sapiens) (UniProt P37231). The test is described as follows: qHTS assay to identify small molecule agonists of the peroxisome proliferator-activated receptor gamma (PPARg) signaling pathway (AID 743094; active = well fitted activation curve with a large enough effect in the signal ratio in the repeat runs, not every such curve was filed as active; the % refers to the signal ratio). In outline: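 Following 5 h plating at 37C, PPARg-bla HEK293H cells receive compound or DMSO for 17 h; fluorescence intensity is recorded after LiveBLAzer B/G loading for 1 h at room temperature.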

Structures are written as SMILES. Several values for one entry are separate records, joined by “and”; a condition that tells them apart may be missing. Identical values can stand only once. Results filed as inconclusive are left out. Where a structure was tested more than once in an assay, its records may differ in their call. Activity calls are given as the source filed them. Unless noted, calls follow the shape of the dose curve; as a rule, active = well fitted curve in the direction sought with a large enough effect in the repeat runs; inconclusive = weak or mixed curves; inactive = no such curve, though single readings can be large; an effect the other way counts as inactive or inconclusive. Residues, ends and D or L forms follow the SMILES beside them.

Aryl hydrocarbon receptor (Homo sapiens), sequence (P35869 whole entry, looked up): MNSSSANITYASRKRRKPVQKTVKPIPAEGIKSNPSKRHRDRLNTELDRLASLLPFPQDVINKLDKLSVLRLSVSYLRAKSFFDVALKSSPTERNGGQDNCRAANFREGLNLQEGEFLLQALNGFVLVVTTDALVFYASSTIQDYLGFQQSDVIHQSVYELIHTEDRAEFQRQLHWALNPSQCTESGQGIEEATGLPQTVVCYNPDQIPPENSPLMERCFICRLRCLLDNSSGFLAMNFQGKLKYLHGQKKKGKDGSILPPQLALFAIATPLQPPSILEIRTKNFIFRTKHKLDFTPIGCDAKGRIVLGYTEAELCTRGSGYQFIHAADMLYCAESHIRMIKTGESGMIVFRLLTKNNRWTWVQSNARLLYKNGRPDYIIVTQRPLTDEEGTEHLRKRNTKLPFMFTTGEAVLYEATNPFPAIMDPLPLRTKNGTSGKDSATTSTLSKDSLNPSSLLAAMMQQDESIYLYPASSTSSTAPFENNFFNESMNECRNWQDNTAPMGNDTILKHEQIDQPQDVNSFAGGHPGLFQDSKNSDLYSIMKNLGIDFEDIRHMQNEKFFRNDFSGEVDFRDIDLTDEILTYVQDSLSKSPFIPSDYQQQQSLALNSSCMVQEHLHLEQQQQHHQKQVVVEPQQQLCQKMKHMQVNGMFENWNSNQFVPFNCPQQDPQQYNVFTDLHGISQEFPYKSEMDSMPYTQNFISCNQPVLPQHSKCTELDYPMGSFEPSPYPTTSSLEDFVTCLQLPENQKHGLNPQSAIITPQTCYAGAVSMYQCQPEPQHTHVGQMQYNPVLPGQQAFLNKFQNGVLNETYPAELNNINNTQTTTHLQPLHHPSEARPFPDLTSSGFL
Peroxisome proliferator-activated receptor gamma (Homo sapiens), sequence (P37231 whole entry, looked up): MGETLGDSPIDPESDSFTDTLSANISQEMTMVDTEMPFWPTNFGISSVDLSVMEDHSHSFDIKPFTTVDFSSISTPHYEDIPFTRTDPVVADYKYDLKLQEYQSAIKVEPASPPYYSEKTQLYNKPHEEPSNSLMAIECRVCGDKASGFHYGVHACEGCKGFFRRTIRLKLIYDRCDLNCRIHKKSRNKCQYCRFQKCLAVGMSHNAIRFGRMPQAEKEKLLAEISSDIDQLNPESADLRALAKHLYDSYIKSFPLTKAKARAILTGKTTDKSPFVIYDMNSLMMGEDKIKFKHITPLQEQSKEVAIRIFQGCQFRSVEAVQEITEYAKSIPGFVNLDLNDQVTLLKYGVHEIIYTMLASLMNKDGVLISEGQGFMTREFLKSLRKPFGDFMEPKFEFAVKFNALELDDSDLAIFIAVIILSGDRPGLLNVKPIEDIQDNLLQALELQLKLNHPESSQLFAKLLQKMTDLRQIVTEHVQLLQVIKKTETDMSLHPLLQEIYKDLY
Aromatase (Homo sapiens), sequence (P11511 whole entry, looked up): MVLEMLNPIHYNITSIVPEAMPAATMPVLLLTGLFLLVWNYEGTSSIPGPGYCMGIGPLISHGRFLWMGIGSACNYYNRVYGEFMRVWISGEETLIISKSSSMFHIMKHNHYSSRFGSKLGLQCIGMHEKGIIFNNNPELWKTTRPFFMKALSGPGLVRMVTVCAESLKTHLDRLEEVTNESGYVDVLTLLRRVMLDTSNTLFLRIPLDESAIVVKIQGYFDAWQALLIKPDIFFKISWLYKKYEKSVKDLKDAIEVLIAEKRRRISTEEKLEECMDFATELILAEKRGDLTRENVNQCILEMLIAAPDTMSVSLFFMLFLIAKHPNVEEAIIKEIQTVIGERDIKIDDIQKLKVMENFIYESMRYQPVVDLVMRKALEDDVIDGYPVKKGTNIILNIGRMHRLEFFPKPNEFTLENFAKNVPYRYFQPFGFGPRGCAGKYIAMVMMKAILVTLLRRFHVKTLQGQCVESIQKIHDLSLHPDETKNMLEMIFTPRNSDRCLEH
Estrogen receptor (Homo sapiens), sequence (P03372 whole entry, looked up): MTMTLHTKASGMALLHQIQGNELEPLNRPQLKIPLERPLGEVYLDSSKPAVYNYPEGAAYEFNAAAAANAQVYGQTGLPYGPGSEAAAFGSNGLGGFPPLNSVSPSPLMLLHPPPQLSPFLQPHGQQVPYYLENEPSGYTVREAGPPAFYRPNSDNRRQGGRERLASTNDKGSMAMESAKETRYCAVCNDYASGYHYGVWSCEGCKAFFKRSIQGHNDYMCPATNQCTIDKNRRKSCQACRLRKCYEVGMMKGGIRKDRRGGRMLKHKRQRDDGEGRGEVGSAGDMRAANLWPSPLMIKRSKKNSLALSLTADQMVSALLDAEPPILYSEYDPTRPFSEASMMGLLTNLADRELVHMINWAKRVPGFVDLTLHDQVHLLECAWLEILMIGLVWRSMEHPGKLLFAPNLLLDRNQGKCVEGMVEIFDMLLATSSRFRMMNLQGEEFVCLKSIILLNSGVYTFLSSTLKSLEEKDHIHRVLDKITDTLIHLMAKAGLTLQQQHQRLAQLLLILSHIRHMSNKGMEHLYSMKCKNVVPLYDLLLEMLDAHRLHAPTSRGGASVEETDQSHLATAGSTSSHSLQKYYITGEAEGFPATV

Regarding `CC1(C)S[C@@H]2[C@H](N3C(=O)C(c4ccccc4)NC3(C)C)C(=O)N2[C@H]1C(=O)O` (some centres undefined), the Potency result in test [1], in test [2], in test [3], in [4], in test [5] and in test [6] was “inactive” in each case. Besides, the Potency result in test [7], in test [8], in test [9], in test [10], in test [11] and in test [12] was “inactive” throughout. The Potency result in test [13] and in [14] was “inactive” throughout.
In the case of `C=CC1=C(C(=O)O)N2C(=O)[C@@H](NC(=O)/C(=N/OCC(=O)O)c3csc(N)n3)[C@H]2SC1` (stereo in doubt), the Potency result in test [1], in test [2], in test [3], in test [4], in [5] and in test [6] was “inactive” throughout. Further, the Potency result in test [7], in test [8], in test [9], in test [10], in [11] and in test [12] was “inactive” in each case. Moreover, the Potency entry in test [13] and in test [14] was “inactive” in each case.
Consider `O=C(Cn1cnnn1)N[C@@H]1C(=O)N2C(C(=O)O)=C(CSc3nncs3)CS[C@H]12`, for which the Potency result in test [1], in test [2], in test [3], in test [4], in test [5] and in [6] was “inactive” each time. Moreover, the Potency entry in test [7], in test [8], in [9], in test [10], in test [11] and in test [12] was “inactive” each time. Moreover, the Potency result in [13] and in [14] was “inactive” in each case.
Take `C=CCN1C(=O)C(CC(C)C)NC1=S` (centres undefined): the Potency result in test [1], in [2], in [3], in [4], in test [5] and in test [6] was “inactive” each time. In addition, the Potency result in test [7], in [8], in test [9], in [10], in test [11] and in [12] was “inactive” throughout. Moreover, the Potency result in [13] and in test [14] was “inactive” in each case.
Take `CC(C)[C@H](NC(=O)[C@H](CC(=O)O)NC(=O)[C@H](CCCCN)NC(=O)[C@@H](N)CCCN=C(N)N)C(=O)N[C@@H](Cc1ccc(O)cc1)C(=O)O` (H-RKDVY-OH): the Potency entry in test [1], in [2], in test [3], in [4], in test [5] and in test [6] was “inactive” each time. For the same compound, the Potency result in [7], in test [8], in test [9], in test [10], in test [11] and in test [12] was “inactive” throughout. In addition, the Potency entry in test [13] and in [14] was “inactive” each time.
With `CC12CCC(C1)C(C)(C)C2=O` (centres undefined), the Potency entry in test [1], in test [2], in test [3], in test [4], in test [5] and in [6] was “inactive” throughout. The Potency result in [7], in test [8], in test [9], in [10], in test [11] and in test [12] was “inactive” in each case. The Potency entry in test [13] and in test [14] was “inactive” in each case.
As for `NCC1CCC(C(=O)O)CC1` (centres undefined), the Potency result in [1], in test [2], in test [3], in test [4], in [5] and in test [6] was “inactive” in each case. For the same compound, the Potency entry in test [7], in test [8], in test [9], in [10], in [11] and in [12] was “inactive” in each case. The Potency entry in [13] and in test [14] was “inactive” each time.
Take `NC(=O)C1c2ccccc2CCc2ccccc21`: the Potency entry in test [1], in test [2], in test [3], in test [4], in test [5] and in [6] was “inactive” each time. For the same compound, the Potency entry in test [7], in [8], in test [9], in test [10], in test [11] and in test [12] was “inactive” each time. Moreover, the Potency entry in test [13] and in [14] was “inactive” each time.
For the compound `C[N+]1(CCCCC[N+]2(C)CCCC2)CCCC1`, the Potency result in test [1], in test [2], in [3], in [4], in test [5] and in test [6] was “inactive” in each case. The Potency result in [7], in [8], in [9], in [10], in test [11] and in test [12] was “inactive” each time. Also, the Potency result in test [13] and in test [14] was “inactive” throughout.
Take `CCCCCCCCCC(=O)NO`: the Potency entry in test [1], in [2], in test [3], in [4], in test [5] and in test [6] was “inactive” each time. Further, the Potency entry in [7], in test [8], in test [9], in [10], in [11] and in test [12] was “inactive” throughout. Moreover, the Potency result in test [13] and in test [14] was “inactive” throughout.
On to `C=CC(N)CCC(=O)O` (centres undefined), for which the Potency result in test [1], in [2], in [3], in test [4], in [5] and in test [6] was “inactive” each time. Besides, the Potency result in [7], in [8], in [9], in [10], in [11] and in test [12] was “inactive” in each case. The Potency result in test [13] and in [14] was “inactive” throughout.
`O=P(O)(O)CP(=O)(O)O`: the Potency result in test [1], in [2], in [3], in test [4], in test [5] and in [6] was “inactive” in each case. For the same compound, the Potency entry in test [7], in test [8], in [9], in [10], in test [11] and in test [12] was “inactive” in each case. The Potency result in test [13] and in test [14] was “inactive” each time.
Consider `CS(=O)(=O)c1ccc([C@@H](O)[C@@H](COC(=O)CN)NC(=O)C(Cl)Cl)cc1`, for which the Potency result in test [1], in [2], in [3], in test [4], in test [5] and in test [6] was “inactive” in each case. For the same compound, the Potency result in test [7], in test [8], in [9], in test [10], in test [11] and in test [12] was “inactive” each time. Further, the Potency entry in test [13] and in test [14] was “inactive” in each case.
For the compound `CC[C@H]1OC(=O)[C@H](C)C(=O)[C@H](C)[C@@H](O[C@@H]2O[C@H](C)C[C@H](N(C)C)[C@H]2O)[C@](C)(OC)C[C@@H](C)C(=O)[C@H](C)[C@H]2N(CCCCn3cnc(-c4cccnc4)c3)C(=O)O[C@]12C`, the Potency result in test [1], in test [2], in test [3], in test [4], in test [5] and in [6] was “inactive” in each case. The Potency result in test [7], in test [8], in [9], in [10], in test [12] and in test [14] was “inactive” in each case. For the same compound, the Potency result is “inactive and 15 µM (active)” in test [11]; “inactive and 21.1 µM (active)” in [13].
In the case of `CC(=O)NC[C@H]1CN(c2ccc(N3CCOCC3)c(F)c2)C(=O)O1`, the Potency result in [1], in test [2], in test [3], in test [4], in test [5] and in [6] was “inactive” each time. In addition, the Potency result in test [8], in [9], in test [10], in [11], in test [12] and in test [13] was “inactive” in each case. The Potency result in [14] is “inactive”. In test [7], the Potency was 13.3 µM (active).
Turning to `O=C(O)Cc1nn(Cc2ccc(Br)cc2F)c(=O)c2ccccc12`, the Potency entry in test [1], in test [2], in test [3], in test [4], in test [5] and in [6] was “inactive” in each case. Further, the Potency entry in test [7], in [8], in test [9], in test [10], in [11] and in test [12] was “inactive” each time. For the same compound, the Potency entry in test [13] and in test [14] was “inactive” in each case.
